{"source": "PubChem BioAssay AID743419", "about": "(Vanderbilt Specialized Chemistry Center, 2014)", "biological_target": "Metabotropic glutamate receptor 5 (Homo sapiens) (UniProt P41594)", "sequence (P41594 whole entry, looked up)": "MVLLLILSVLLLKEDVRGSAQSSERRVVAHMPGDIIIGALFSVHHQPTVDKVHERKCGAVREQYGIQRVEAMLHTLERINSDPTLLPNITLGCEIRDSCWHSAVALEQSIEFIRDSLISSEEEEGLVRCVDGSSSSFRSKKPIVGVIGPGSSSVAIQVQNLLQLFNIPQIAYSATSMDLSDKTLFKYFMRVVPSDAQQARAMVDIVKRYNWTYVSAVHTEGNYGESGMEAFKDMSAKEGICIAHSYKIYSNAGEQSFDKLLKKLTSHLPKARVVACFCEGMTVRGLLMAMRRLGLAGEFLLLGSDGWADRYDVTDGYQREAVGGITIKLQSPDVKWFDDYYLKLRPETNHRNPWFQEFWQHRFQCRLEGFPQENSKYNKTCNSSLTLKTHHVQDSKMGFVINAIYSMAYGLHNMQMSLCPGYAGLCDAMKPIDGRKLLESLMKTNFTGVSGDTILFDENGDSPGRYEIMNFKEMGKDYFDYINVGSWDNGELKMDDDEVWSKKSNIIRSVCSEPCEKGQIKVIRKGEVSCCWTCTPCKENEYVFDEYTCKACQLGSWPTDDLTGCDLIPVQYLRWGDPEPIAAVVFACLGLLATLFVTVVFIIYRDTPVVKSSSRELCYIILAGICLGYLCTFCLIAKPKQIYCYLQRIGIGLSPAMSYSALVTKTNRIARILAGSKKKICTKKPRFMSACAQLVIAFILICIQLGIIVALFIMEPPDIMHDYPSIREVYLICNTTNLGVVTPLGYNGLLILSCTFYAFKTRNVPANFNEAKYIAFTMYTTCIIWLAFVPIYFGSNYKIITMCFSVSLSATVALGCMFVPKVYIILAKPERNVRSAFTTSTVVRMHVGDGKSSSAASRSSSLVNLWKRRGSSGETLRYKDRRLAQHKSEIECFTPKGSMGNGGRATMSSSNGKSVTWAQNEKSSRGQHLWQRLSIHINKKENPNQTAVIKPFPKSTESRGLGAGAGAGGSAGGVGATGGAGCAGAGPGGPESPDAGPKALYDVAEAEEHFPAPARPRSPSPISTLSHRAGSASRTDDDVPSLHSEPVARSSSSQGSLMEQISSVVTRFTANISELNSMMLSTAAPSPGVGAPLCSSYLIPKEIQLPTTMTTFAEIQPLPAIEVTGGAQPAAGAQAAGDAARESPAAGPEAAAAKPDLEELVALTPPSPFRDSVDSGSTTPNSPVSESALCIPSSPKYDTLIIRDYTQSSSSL", "assay": "mGlu5 glutamate response modulation at 10 µM, profiling panel, selectivity assay for mGlu8/mGlu7 PAM project, cell-based, calcium fluorescence, glutamate curve fold shift (AID 743419)", "conditions": "mGlu5 cells, Fluo-4 calcium, glutamate CRC shift, glutamate EC50 fold shift, stronger effect = higher value"}
{"compound": "COC(=O)c1ccc(-n2c(C)cc(C(=O)CSc3ccc(NC(C)=O)cc3)c2C)cc1", "values": [{"measurement": "fold shift", "value": 1.45}]}
